EBV LMP1 NFkB: EBV LMP1-driven NF-kappaB luciferase reporter inhibitors, primary screen, cell-based, luminescence, single point | AID 504558, 2011 | inhibition, % at 12.5 µM | LMP1-induced NF-kappaB luciferase reporter cells | hit rate 0.69% among 350,000; in the data active means inhibition above about 41%;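 further: 0% = neutral control wells and 100% = reference inhibitor control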
HSF-1 act: HSF-1 activators, primary screen, NIH3T3-HGL cells, MG132 stress, luminescence, single point | NIH3T3-HGL HSF-1 luciferase reporter, 8 h; 100% = twice DMSO control signal | activation, % at 9 µM | hit rate 1.7% among 300,000;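 active means mean replicate activation of at least 50% with a set share of replicates each reaching 50%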;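 further: 0% = median of the neutral control wells and 100% = twice that signal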
HSF1 inh: HSF1 inhibitors in luciferase reporter cells, primary screen, cell-based, NIH3T3, luminescence | NIH3T3-HGL HSE-luciferase, MG132-induced, luminescence 8 h; hits give low values | activity change, negative = inhibition, % at 7.5 µM (by protocol) | hit rate 0.77% among 300,000 | AID 2098, 2009;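 active means more than half of replicate wells show activity change below -50%, luminescence cut by over half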;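 further: luciferase reports HSF-1 transcriptional activity via heat shock element; 0% = median of DMSO wells and -100% = zero luminescence signal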
HSP90 refold inh: HSP90 inhibitors, primary screen, cell lysate, luminescence. Heat shock protein HSP 90 (rabbit reticulocyte lysate; luciferase refolding). Rabbit reticulocyte lysate, luciferase refolding luminescence, 3 h. inhibition, % at 5.6 µM. hit rate 0.91% among 290,000. AID 1789, 2009;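 active means inhibition above the screen-wide mean plus 3 SD, computed separately per campaign, cut at about 16% in these data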;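 further: 0% = DMSO wells and 100% = 60 µM geldanamycin wells; inhibitors lower the luminescence because luciferase stays unfolded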
TROY NFkB inh: inhibitors of TROY-driven NF-kB signaling, primary screen, Q293 LMP1-TROYcd cells, NF-kB luciferase, uHTS; hit rate 0.98% among 360,000; inhibition, % at 10 µM; AID 1347056, 2019; Q293 LMP1-TROYcd NF-kB luciferase reporter, 4 h;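 active means compounds whose plate-normalised and pattern-corrected inhibition of the luciferase reporter signal at the single screening dose is 50% or more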
TWEAK Fn14 block: inhibitors of TWEAK-Fn14 signaling, primary screen, luciferase reporter cells, uHTS; TWEAK-stimulated Fn14 reporter cells, luciferase luminescence, 8 h; inhibition, % at 10 µM; hit rate 2% among 360,000; AID 1159606, 2016; in the data active means inhibition above about 50%
HSP90 inh confirm: HSP90 inhibitors, confirmation, cell lysate, luminescence. rabbit reticulocyte lysate, luciferase refolding luminescence, 3 h. shares compounds with HSP90 refold inh. inhibition, % at 5.9 µM. AID 1846, 2009. hit rate 64% among 2,300; in the data active means inhibition above about 18%;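 further: 0% = vehicle wells and 100% = reference inhibitor wells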
FLuc counter: firefly luciferase inhibitors, HSP90 counter-screen, confirmation, artefact control for HSP90 inhibitor project, biochemical, luminescence, triplicate. AID 1847, 2009. hit rate 48% among 2,300. inhibition, % at 5.9 µM. purified native firefly luciferase. shares compounds with HSP90 refold inh;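 active means inhibition above the mean inhibition of all tested sample wells plus 3 SD, cut at about 10% in these data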;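 further: 0% = DMSO with luciferase and 100% = wells lacking luciferase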
Target sequence (P08659 whole entry, looked up): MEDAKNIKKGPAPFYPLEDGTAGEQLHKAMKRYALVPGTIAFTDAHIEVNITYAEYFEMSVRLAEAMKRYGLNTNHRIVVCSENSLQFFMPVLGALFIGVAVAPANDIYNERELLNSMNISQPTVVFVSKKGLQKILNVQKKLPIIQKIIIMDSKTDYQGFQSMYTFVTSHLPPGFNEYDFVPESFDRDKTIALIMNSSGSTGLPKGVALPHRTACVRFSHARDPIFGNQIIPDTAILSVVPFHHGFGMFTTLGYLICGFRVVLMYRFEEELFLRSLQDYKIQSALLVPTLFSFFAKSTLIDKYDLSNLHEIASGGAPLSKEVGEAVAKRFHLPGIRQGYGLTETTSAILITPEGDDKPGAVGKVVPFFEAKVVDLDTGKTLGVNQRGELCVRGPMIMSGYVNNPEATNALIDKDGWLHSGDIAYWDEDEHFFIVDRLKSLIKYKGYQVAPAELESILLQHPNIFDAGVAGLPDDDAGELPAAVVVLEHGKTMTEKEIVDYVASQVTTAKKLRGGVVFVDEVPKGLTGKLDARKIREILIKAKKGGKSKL
The depositor's hits bear a star; ? = inconclusive; nt = no result shown. In the library only some 4.7% were active in any assay of this set; here they are far more common.

SMILES	EBV LMP1 NFkB	HSF-1 act	HSF1 inh	HSP90 refold inh	TROY NFkB inh	TWEAK Fn14 block	HSP90 inh confirm	FLuc counter
COc1ccccc1CNC(=O)C1(C)CCN1C(=O)C1(c2ccccc2)CC1 (stereo not given)	nt	nt	nt	nt	4	3	nt	nt
O=c1cc(NCCO)c2ccccc2o1	8	6	0	0	18	-4	nt	nt
CC(C)C(=O)Nc1nc2c(ncn2C2CC(O)C(CO)O2)c(=O)[nH]1 (stereo not given)	-1	-8	-5	34*	6	-14	4	-1
O=C(O)C(=O)/C(=C\c1ccc(Cl)cc1)c1ccc2ccccc2n1	-41	30	10	22*	53*	34	-4	-5
O=C(NCCc1ccccc1)c1ccc2nccnc2c1	50*	-24	-31	40*	57*	93*	52*	41*
CC(=O)c1cccc(NC(=O)c2ccc3c(c2)CCN3S(=O)(=O)c2ccccc2)c1	2	22	6	20*	49	74*	2	-6
O=C(COc1ccc2ccccc2c1)Nc1nccs1	2	?	31	23*	-28	75*	54*	49*
COC(=O)C(Cc1ccc(O)cc1)NC(=O)c1ccc2c(c1)OCCO2 (stereo not given)	-8	12	-5	26*	14	23	41*	28*
COc1ccccc1NC(=O)Nc1nnc([C@H]2C[C@H](O)[C@@H](CO)O2)s1	nt	nt	nt	nt	-9	6	nt	nt
Nn1cnnc1N/N=C\c1ccc(-c2ccccc2[N+](=O)[O-])o1	5	38	14	76*	-10	-27	-2	-4
COc1ccc(NC(=O)C2Cc3c(-c4ccc5c(c4)OCO5)ccnc3O2)cc1 (stereo not given)	nt	nt	nt	nt	24	3	nt	nt
Cc1ccccc1-c1ccc(=O)n(CC(=O)Nc2ccc(C(=O)N3CCCC3)cc2)n1	-13	13	-12	-1	9	1	nt	nt
COC(=O)c1cc(OC)c(OC)cc1NC(=O)CCN1C(=O)C2CCCCC2C1=O (stereo not given)	-28	nt	nt	nt	12	5	nt	nt
Cc1ccc(-c2nc3cc(NC(=O)C(C)C)ccc3o2)cc1C	0	-43	-35	34*	80*	86*	53*	54*
Cc1cc(=O)n(-c2ccc(C(=O)O)cc2)[nH]1	4	0	-7	3	-5	-3	nt	nt
O=C(CSc1nnc(-c2cccnc2)o1)Nc1ccc(Br)cc1	-15	24	21	18*	1	27	-5	-6
COc1cccc(C(=O)Nc2nnc(C(C)C)s2)c1	18	25	9	22*	-5	49	34*	22*
CC(=O)Nc1ccc(-c2ccnc3c2CC(C)(C(=O)NCc2ccncc2)O3)cc1 (stereo not given)	nt	nt	nt	nt	-16	9	nt	nt
CC(C)(C)c1ccc(C(=O)Nc2ccc(CC(=O)O)cc2)o1	72*	-64	-59*	22*	55*	88*	23*	-30
O=S(=O)(Nc1cccc2ccccc12)c1cccs1	-7	29	27	-3	0	-7	nt	nt
COc1cc2c(c(OC)c1OC)-c1ccc(NCc3ccccc3)c(=O)cc1C(NC(C)=O)CC2 (stereo not given)	12	nt	nt	nt	1	4	nt	nt
O=C(Nc1nc2ccccc2[nH]1)C1CCCO1 (stereo not given)	-14	13	4	1	-39	-10	nt	nt
COc1ccc(CN2C(=O)C(CC(=O)NCCCCc3ccccc3)CC(C(=O)N(C)C)=C2C)cc1 (stereo not given)	-2	nt	nt	nt	5	-3	nt	nt
Cc1cc2cc(CNC(=S)NC3CCCCC3)ccc2n1C	2	-3	0	20*	7	13	4	-2
C[C@H]1CN([C@@H](C)CO)S(=O)(=O)c2ccc(/C=C/c3ccccc3)cc2O[C@H]1CN(C)C(=O)NC1CCCCC1	8	nt	nt	nt	22	27	nt	nt
SMILES	EBV LMP1 NFkB	HSF-1 act	HSF1 inh	HSP90 refold inh	TROY NFkB inh	TWEAK Fn14 block	HSP90 inh confirm	FLuc counter
COc1cc(/C=C/[N+](=O)[O-])ccc1OCc1cccc(C(=O)O)c1	nt	-23	-14	63*	nt	nt	51*	2
O=C1CCN(Cc2ccccc2)CCN1CCOc1ccccc1	-10	-3	2	17*	46	48	13	21*
COCCn1c(C)cc(C(=O)CSc2n[nH]c(N)n2)c1C	-4	35	0	-3	2	-5	nt	nt
CN1Cc2sc(NC(=S)NC(=O)c3ccccc3)c(C#N)c2CC1(C)C	nt	-81	-77*	17*	nt	nt	31*	15*
Cc1cc(/C(N)=N/OC(=O)c2cccc(Cl)c2)no1	-23	28	20	-4	-41	-18	nt	nt
CC1(c2nnnn2-c2ccc3c(c2)OCCO3)CCC(=O)N1Cc1cccc(C(F)(F)F)c1 (stereo not given)	nt	nt	nt	nt	-4	16	nt	nt
Cc1ccc(-c2nc(-c3ccccc3)no2)c(Cl)c1	40	-77	-72*	54*	81*	101*	90*	86*
CCC(=O)N1CCC1(C)C(=O)Nc1cc(-c2ccccc2)nn1C (stereo not given)	nt	nt	nt	nt	8	-2	nt	nt
Cc1ccc(C(=O)Nc2ccc(N3CCN(C)CC3)cc2)cc1C	24	-56	-51*	22*	57*	75*	29*	23*
O=C(CSc1n[nH]c(=O)[nH]c1=O)NC1CCCCC1	0	-12	9	17*	-18	-8	nt	nt
COc1cc(/C=N/Nc2ccc(C(=O)O)cc2)ccc1O	29	-35	-25	38*	27	72*	63*	54*
Nc1cc(=O)nc2cn[nH]n12	1	nt	nt	nt	5	2	nt	nt
O=C(NCC1CC1)c1ccc(-n2ccnc2)c2ccoc12	nt	nt	nt	nt	-2	-28	nt	nt
COc1ccc(-c2cc(NC(C)=O)c3ncc(-c4ccccc4)n3c2)c(OC)c1	nt	nt	nt	nt	20	14	nt	nt
CS(=O)(=O)N(CC(=O)NCC1CCCO1)c1cc(Cl)c(Cl)cc1Cl (stereo not given)	-11	9	-6	0	-7	-2	nt	nt
CC(C)C[C@H]1COc2cc(N3CCC[C@@H]3CO)ccc2S(=O)(=O)N1	nt	nt	nt	nt	2	2	nt	nt
